The text below walks through data of PubChem BioAssay AID2782 (National Center for Advancing Translational Sciences (NCATS), 2010).

Records with an inconclusive call do not appear. Unmarked numbers belong to inactive results. Active and inactive are the calls of the source. Calls follow the shape of the dose curve; as a rule, active = well fitted inhibition curve with a large enough effect in the polarisation, with a control signal flat (not every such curve was filed as active); inconclusive = small, poorly fitted or top-dose-only effect, or effect the other way, or a change in a side signal; inactive = no such curve, though single readings can be large or run the other way; the % refers to the polarisation.
% is scaled to controls: 0 for no effect and ±100 for the full control effect; potency is read from the fitted curve at half-maximal effect.

The nature of this test: Confirmation of Inhibitors Targeting the Menin-MLL Interaction in MLL Related Leukemias: Competition With Texas Red Labeled MLL-derived Mutant Peptide. The following applies: fluorescence polarization, Texas Red MLL peptide displacement; series mostly up to 94.6 µM; FP change, negative = inhibition: at the top concentration. The procedure, abridged: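 Hits from the primary screen were retested: compounds were incubated 1 hr at ambient with 200 nM menin, 50 nM Texas Red mutant peptide and 25 nM fluorescein wild-type peptide (Tris pH 7.5, BSA-supplemented buffer), then fluorescence polarization was read.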
On the technique in general: In fluorescence polarisation assays a small probe gives low polarisation when free and higher when bound to something large.
Take `O=C1NC(=S)N/C1=C/c1ccc2ccccc2c1`: the “FP change, negative = inhibition” value was 40.9% [at 288 µM].
On the same count and under the same terms, the result for `CCOC(=O)N1CCN(CCC(=O)c2ccc(Br)cc2)CC1` reads 3.33%; that for `CN1CCN(CC(=O)c2ccccc2F)CC1`, 4.65%; that for `CCC(C)C1NC(=O)C(CCNCS(=O)(=O)O)NC(=O)C(NC(=O)C(CCNCS(=O)(=O)O)NC(=O)C(NC(=O)C(CCNCS(=O)(=O)O)NC(=O)CCCCC(C)C)C(C)O)CCNC(=O)C(C(C)O)NC(=O)C(CCNCS(=O)(=O)O)NC(=O)C(CCNCS(=O)(=O)O)NC(=O)C(C(C)CC)NC1=O` (centres undefined), 12.3%.
For `CC(=O)NC1C(=O)N(CCN2CCOCC2)c2ccc(C)cc21` (centres undefined), the Potency is 71 µM (active).
Regarding `Cn1c(=O)[nH]c(=O)c2c1nc(Br)n2CCSc1nc2ccccc2o1`, the “FP change, negative = inhibition” value was -7.1% [at 288 µM].
Still for that read-out and setting: the same measure for `COc1ccc(/C=C(\C#N)C(=O)NCc2ccccc2)cc1`: 14.8%.
For `CCN1C(=O)[C@@H]2C(C(=O)c3cnccn3)=NN[C@@H]2C1=O`, the “FP change, negative = inhibition” value was -4.09%.
As to `CCC(C)CCCCC(=O)NC(CCN)C(=O)NC(C(=O)NC(CCN)C(=O)NC1CCNC(=O)C(C(C)O)NC(=O)C(CCN)NC(=O)C(CCN)NC(=O)C(CC(C)C)NC(=O)C(Cc2ccccc2)NC(=O)C(CCN)NC1=O)C(C)O` (centres undefined), the Potency is 7.08 µM (active).
Consider `COc1ccc(CN2CCN(C(C)C(=O)N(C)Cc3cccc(F)c3)CC2)cc1OC` (centres undefined), for which the “FP change, negative = inhibition” value was 23.5%.
As to `CCc1cc2c(N3CCN(C(=O)c4ccco4)CC3)ncnc2s1`, the Potency was 35.5 µM (active).
With `O=C(O)CCC(=O)Nc1ccc(SSc2ccc(NC(=O)CCC(=O)O)cc2)cc1`, the “FP change, negative = inhibition” value is 0.124% [at 288 µM].
Turning to `CCOC(=O)N1CCN(Cc2nnc(-c3ccccc3C)o2)CC1`, the “FP change, negative = inhibition” value is 17.8%.
With `CCN1CCN(CC(=O)Nc2ccc(C(C)=O)cc2)CC1`, the “FP change, negative = inhibition” value is -11.2%.
With `CC(=O)Nc1ccc(-c2cc3ccccc3o2)cc1`, the “FP change, negative = inhibition” value is 32.9% [at 288 µM].
Regarding `C[C@H](NC(=O)c1cc2c(cn1)[nH]c1ccccc12)C(=O)O`, the Potency is 56.4 µM (active).
On the same count and under the same terms, the same measure for `O=C(CN1C(=O)/C(=C/c2cccc(Br)c2)SC1=S)NC1=NCCS1`: 17.8 µM (active).
`CCc1ccc(CNC(=O)CCS(=O)(=O)Cc2ccccc2F)cc1`: the “FP change, negative = inhibition” value is 20.1%.
The same measure, in the same setting: the result for `CC(CC(=O)Nc1nc2ccccc2[nH]1)n1ccnc1` (centres undefined) reads -14.1%.
For the compound `CCCC(c1nnnn1Cc1ccco1)N1CCN(C2CCCC2)CC1` (centres undefined), the Potency was 79.4 µM (active).
On to `O=C(c1cc(F)c(F)cc1Cl)N1CCN(c2ncccn2)CC1`, for which the “FP change, negative = inhibition” value was 13.9%.
For `COc1ccccc1CC(=O)Nc1ccc(-c2noc(COc3ccc(Br)cc3)n2)cc1`, the Potency is 71 µM (active).
On to `CCn1ncc(C(=O)Nc2cc(C)on2)c1C`, for which the “FP change, negative = inhibition” value was -7.12%.
With `NC(=NCCCCCCN=C(N)/N=C(\N)Nc1ccc(Cl)cc1)/N=C(\N)Nc1ccc(Cl)cc1`, the Potency is 70.8 µM (active).
With `Cc1ccc(C)n1-c1ccc(N(C)C)cc1`, the “FP change, negative = inhibition” value was -2.7%.
The same measure, in the same setting: the same measure for `COc1cccc(NC(=O)N2CCCc3ccccc32)c1`: 18.2%; for `Cn1ncc2c(N3CCCCC3)nc(NCCCO)nc21`: -1.8%; for `CCn1cnc2c1c(=O)n(CC(=O)O)c(=O)n2Cc1ccccc1`: -10.1% [at 288 µM].
For `Cc1cnc(NC(=O)C2C(=O)c3ccccc3S(=O)(=O)N2C)s1` (centres undefined), the “FP change, negative = inhibition” value was 8.84% [at 288 µM].
As for `CN(C)c1ccc(N=Nc2ccc(C(=O)O)cc2)cc1`, the Potency is 141 µM (active).
For `CCOc1ccccc1N(CC(=O)Nc1ccccc1C(=O)N1CCCC1)S(C)(=O)=O`, the “FP change, negative = inhibition” value was 2.1%.
Regarding `CCCC(=O)Nc1cccc(NC(=O)c2ccc([N+](=O)[O-])cc2Cl)c1`, the “FP change, negative = inhibition” value was -11.1% [at 288 µM].
Regarding `NS(=O)(=O)c1ccc(NC(=O)c2ccc(S(=O)(=O)N3CCc4ccccc43)cc2)cc1`, the Potency is 20 µM (active).
For the compound `O=C(Nc1nnc(-c2ccccc2SCc2ccccc2)s1)Nc1ccccc1F`, the Potency was 22.4 µM (active).
